PubChem BioAssay AID1159580 (chemical genetic matrix, 2015)
Where “and” joins values, the source holds several entries; their conditions need not be identical. Identical values can stand only once. The campaign covered roughly 5,500 compounds. About 2,000 (36%) were called active. Roughly 18% stayed inconclusive and do not appear here. Rule as the data show it: active = normalized growth mostly below about 0.91 (no sharp cut-off); inconclusive = no clear call, values can overlap the other calls; inactive = mostly above about 0.92. This is one part of the list.

Assay: chemical genetic growth profiling, strain panel (AID 1159580);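 also: tested at 20 µM; growth read once vehicle control cultures reached saturation at 30 °C; 1 = growth at the plate median or of vehicle wells; lower values mean less growth of the strain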
Details: S. cerevisiae deletion strains, growth OD

Measured: normalized growth

COc1c(O)cc2c(-c3ccccc3)cc(=O)oc2c1OC
inactive: locus YAL021C, strain ccr4, hits give low values 0.994 | locus YAL026C, strain drs2, hits give low values 1.01 | locus YAL030W, strain snc1, hits give low values 0.992 | locus YBL061C, strain skt5, hits give low values 1.01 | locus YBR009C, strain hhf1, hits give low values 0.994 | locus YBR021W, strain FUR4, hits give low values 0.982 | locus YBR023C, strain chs3, hits give low values 0.994 | locus YBR171W, strain sec66, hits give low values 1.01 | locus YBR229C, strain ROT2, hits give low values 0.995 | locus YBR231C, strain swc5, hits give low values 1 | locus YBR279W, strain paf1, hits give low values 0.995 | locus YCL011C, strain gbp2, hits give low values 0.995 | locus YCL016C, strain dcc1, hits give low values 0.993 | locus YCL029C, strain bik1, hits give low values 0.964 | locus YCL061C, strain MRC1, hits give low values 0.994 | locus YCL069W, strain vba3, hits give low values 1.01 | locus YCR088W, strain abp1, hits give low values 0.995 | locus YDL005C, strain med2, hits give low values 0.99 | locus YDL035C, strain GPR1, hits give low values 1.05 | locus YDL040C, strain nat1, hits give low values 0.997 | locus YDL074C, strain BRE1, hits give low values 1.01 | locus YDL101C, strain DUN1, hits give low values 0.99 | locus YDL134C, strain PPH21, hits give low values 1.03 | locus YDL185W, strain tfp1, hits give low values 0.95 | locus YDL192W, strain arf1, hits give low values 0.988 | locus YDR001C, strain nth1, hits give low values 0.987 | locus YDR069C, strain doa4, hits give low values 1.02 | locus YDR101C, strain arx1, hits give low values 1.01 | locus YDR137W, strain rgp1, hits give low values 0.889 | locus YDR159W, strain sac3, hits give low values 0.999 | locus YDR162C, strain NBP2, hits give low values 1.01 | locus YDR195W, strain ref2 0.989 | locus YDR297W, strain sur2, hits give low values 1.02 | locus YDR318W, strain mcm21, hits give low values 0.973 | locus YDR334W, strain swr1, hits give low values 1 | locus YDR335W, strain msn5, hits give low values 0.995 | locus YDR388W, hits give low values 0.984 | locus YDR392W, strain spt3, hits give low values 0.848 | locus YDR502C, strain sam2, hits give low values 0.955 | locus YEL003W, strain gim4, hits give low values 1.02 | locus YEL037C, strain rad23, hits give low values 1 | locus YEL061C, strain CIN8 (second series), hits give low values 0.995 | locus YER015W, strain faa2, hits give low values 0.997 | locus YER016W, strain bim1, hits give low values 1 | locus YER110C, hits give low values 0.968 | locus YER111C, strain swi4, hits give low values 0.997 | locus YER155C, strain BEM2 (second series), hits give low values 1.02 | locus YER155C, strain BEM2, hits give low values 0.989 | locus YER167W, strain BCK2, hits give low values 0.988 | locus YFR010W, strain ubp6, hits give low values 1.02 | locus YGL078C, strain dbp3, hits give low values 1 | locus YGL086W, strain mad1, hits give low values 0.996 | locus YGL167C, strain pmr1, hits give low values 0.971 | locus YGL173C, strain kem1, hits give low values 1.01 | locus YGL227W, strain vid30, hits give low values 0.996 | locus YGL240W, strain doc1, hits give low values 1.02 | locus YGL248W, strain PDE1, hits give low values 1.02 | locus YGL253W, strain hxk2, hits give low values 1.02 | locus YGR135W, strain pre9, hits give low values 0.954 | locus YGR252W, strain gcn5, hits give low values 1.06 | locus YHR013C, strain ard1, hits give low values 0.978 | locus YHR027C, strain rpn1, hits give low values 0.987 | locus YHR030C, strain SLT2, hits give low values 0.993 and 1.06 | locus YHR079C, strain IRE1 (second series), hits give low values 0.959 | locus YHR079C, strain IRE1, hits give low values 1.05 | locus YHR094C, strain hxt1, hits give low values 0.983 | locus YHR129C, strain ARP1, hits give low values 1.01 | locus YHR142W, strain chs7, hits give low values 0.965 | locus YHR200W, strain rpn10, hits give low values 0.986 | locus YIL066C, strain RNR3, hits give low values 1 | locus YIL073C, strain SPO22, hits give low values 0.905 | locus YIL125W, strain kgd1, hits give low values 0.992 | locus YIR030C, strain dcg1, hits give low values 0.957 | locus YJL092W, strain hpr5, hits give low values 0.991 | locus YJL095W, strain BCK1 (second series), hits give low values 0.999 | locus YJL095W, strain BCK1, hits give low values 1.11 and 1.04 | locus YJL115W, strain asf1, hits give low values 0.995 | locus YJL129C, strain trk1, hits give low values 0.948 | locus YJL134W, strain LCB3, hits give low values 0.993 | locus YJL154C, strain vps35, hits give low values 0.985 | locus YJL164C, strain tpk1, hits give low values 0.974 | locus YJL166W, strain qcr8, hits give low values 0.999 | locus YJL168C, strain set2, hits give low values 0.965 | locus YJL187C, strain SWE1 (second series), hits give low values 1 | locus YJL187C, strain SWE1, hits give low values 0.989 | locus YJR043C, strain POL32, hits give low values 1.04 | locus YJR066W, strain TOR1, hits give low values 0.984 | locus YKL009W, strain mrt4, hits give low values 0.996 | locus YKL068W, hits give low values 0.985 | locus YKL085W, strain MDH1 (second series), hits give low values 0.973 | locus YKL085W, strain MDH1, hits give low values 0.973 | locus YKL160W, strain elf1, hits give low values 0.983 | locus YKL190W, strain CNB1, hits give low values 0.99 | locus YKR001C, strain vps1, hits give low values 0.946 | locus YKR026C, strain gcn3, hits give low values 1 | locus YKR091W, strain srl3, hits give low values 0.995 | locus YLL001W, strain dnm1, hits give low values 0.962 | locus YLL026W, hits give low values 1 | locus YLL041C, strain sdh2, hits give low values 0.998 | locus YLR027C, strain aat2, hits give low values 1 | locus YLR039C, strain RIC1, hits give low values 0.979 | locus YLR058C, strain SHM2, hits give low values 1.01 | locus YLR102C, strain apc9, hits give low values 0.983 | locus YLR113W, strain HOG1, hits give low values 1.03 | locus YLR221C, strain rsa3, hits give low values 1.04 | locus YLR258W, strain gsy2, hits give low values 1.01 | locus YLR262C, strain YPT6 (second series), hits give low values 0.878 | locus YLR268W, strain sec22, hits give low values 0.975 | locus YLR320W, strain mms22, hits give low values 1.02 | locus YLR330W, strain CHS5, hits give low values 0.985 | locus YLR342W, strain FKS1, hits give low values 1 | locus YLR357W, strain rsc2, hits give low values 0.95 | locus YLR370C, strain arc18, hits give low values 0.99 | locus YLR371W, strain rom2, hits give low values 0.97 | locus YLR384C, strain iki3, hits give low values 0.988 | locus YLR418C, strain cdc73, hits give low values 0.948 | locus YML016C, strain PPZ1, hits give low values 1 | locus YML032C, strain rad52, hits give low values 0.995 | locus YML120C, strain ndi1, hits give low values 0.966 | locus YML124C, strain tub3, hits give low values 0.971 | locus YMR058W, strain fet3, hits give low values 1.01 | locus YMR078C, strain ctf18, hits give low values 0.961 | locus YMR125W, strain sto1, hits give low values 0.973 | locus YMR129W, hits give low values 0.995 | locus YMR205C, strain PFK2, hits give low values 0.936 | locus YMR223W, strain ubp8, hits give low values 0.978 | locus YMR231W, strain pep5, hits give low values 0.995 | locus YMR263W, strain SAP30, hits give low values 0.989 | locus YNL067W, strain RPL9B, hits give low values 1.01 | locus YNL071W, strain lat1, hits give low values 0.993 | locus YNL128W, strain TEP1, hits give low values 1 | locus YNL153C, strain GIM3, hits give low values 1 | locus YNL183C, strain NPR1, hits give low values 0.994 | locus YNL209W, strain ssb2, hits give low values 0.991 | locus YNL233W, strain BNI4, hits give low values 1.01 | locus YNL248C, strain rpa49, hits give low values 1.03 | locus YNL250W, strain rad50, hits give low values 0.915 | locus YNL271C, strain bni1, hits give low values 0.973 | locus YNL298W, strain CLA4, hits give low values 1.01 | locus YNL307C, strain MCK1, hits give low values 0.95 | locus YNL322C, strain KRE1 (second series), hits give low values 0.982 | locus YNR049C, strain mso1, hits give low values 1.01 | locus YNR052C, strain pop2, hits give low values 0.99 | locus YOL012C, strain htz1 1.04 | locus YOL147C, strain pex11, hits give low values 0.968 | locus YOR001W, strain rrp6, hits give low values 1.02 | locus YOR061W, strain CKA2, hits give low values 1 | locus YOR069W, strain VPS5, hits give low values 0.994 | locus YOR070C, strain gyp1, hits give low values 0.999 | locus YOR080W, strain dia2, hits give low values 1.02 | locus YOR083W, strain WHI5, hits give low values 0.984 | locus YOR106W, strain vam3, hits give low values 0.967 | locus YOR136W, strain idh2, hits give low values 0.977 | locus YOR144C, strain elg1, hits give low values 0.989 | locus YOR184W, strain ser1, hits give low values 1.03 | locus YOR231W, strain MKK1, hits give low values 1.06 | locus YOR265W, strain rbl2, hits give low values 0.987 | locus YOR270C, strain vph1, hits give low values 1.01 | locus YOR290C, strain snf2, hits give low values 0.967 | locus YOR316C, strain cot1, hits give low values 0.962 | locus YPL051W, strain arl3, hits give low values 1.02 | locus YPL055C, strain LGE1, hits give low values 1.06 | locus YPL078C, strain atp4, hits give low values 0.969 | locus YPL106C, strain sse1, hits give low values 0.983 | locus YPL240C, strain hsp82, hits give low values 1 | locus YPL256C, strain CLN2, hits give low values 1.02 | locus YPR119W, strain clb2, hits give low values 0.947 | locus YPR141C, strain kar3, hits give low values 0.968 | locus YPR163C, strain tif3, hits give low values 0.98 | locus YPR167C, strain met16, hits give low values 0.968 | strain wtn01, hits give low values 0.991
active: locus YMR307W, strain GAS1, hits give low values 1.67 [resistant]
